The results in this text go back to PubChem BioAssay (NCI).

This is part of a sample that, as a whole, favours compounds with a hit. Of some 83,000 tested, about 20% had one in any assay.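 For each line, cells grew in 96-well plates with the test compound present at a single concentration for 48 hours.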 Unmarked numbers belong to inactive results. The source made the active and inactive calls. The calls were made as follows: active = growth percent below 10; inactive = the rest.

The assay concerns HL-60(TB) leukemia. Nature of the assay: NCI-60 one-dose screen, 48 h (100 = growth as untreated, 0 = no growth, -100 = all killed). Particulars: 10 µM unless noted.
Turning to `CCCC(=O)NC(c1cccnc1)c1cc(Cl)c2cccnc2c1O` (stereo not given), the growth was 34.1%.

As for `O=c1[nH][nH]c(-c2ccc(F)cc2)c1-c1nc2ccccc2s1`, the growth is 103%.

Turning to `CC(C)NC(=O)c1cc(-c2ccc(NC(=O)Nc3ccc(F)c(C(F)(F)F)c3)cc2)nc2cccnc12`, the growth was 109%.

Turning to `COc1ccc2c(c1)C=CC1(O2)Oc2ccc(OC)cc2C=C1C` (stereo not given), the growth is -3.1% (active).

For the compound `O=C1Nc2cc(Cl)ccc2/C1=C\c1ccc(OCc2ccc([N+](=O)[O-])cc2)cc1`, the growth was 96.9%.

Regarding `N#Cc1c(-c2cccs2)cc(-c2cnccn2)nc1SCC(=O)c1ccc(F)cc1`, the growth was 131%.

In the case of `CCOC(=O)c1c(NC(=O)c2cccc(C(F)(F)F)c2)sc2c(CN3CCN(C)CC3)c(O)ccc12`, the growth is -31% (active).

Consider `CCC(C)[C@H]1OC(=O)[C@H](C(C)C)N(C)C(=O)[C@@H](C(C)C)OC(=O)[C@H](C(C)C)N(C)C(=O)[C@@H](C(C)CC)OC(=O)[C@H](C(C)C)N(C)C1=O` (stereo not given in full), for which the growth is -47.7% (active).

With `CCCCCCNC(=O)Oc1ccc(/C(=C(\C)c2ccc(Cl)cc2)c2ccc(OCCN(C)C)cc2)cc1`, the growth is -8.4% (active).

For the compound `COc1cc2nc(-c3ccc(C)cc3)cc(OCCCNCC3CCCO3)c2cc1OC` (stereo not given), the growth is 48.6%.

For `O=C(Nc1cccc(-c2nc(-c3ccc(NC(=O)c4cccnc4)cc3Cl)no2)c1)Nc1ccc(NC(=O)C2CC2)c(C(F)(F)F)c1`, the growth is -41.5% (active).

Consider `COc1cc(OC)c(/C=C/S(=O)(=O)Cc2ccc(OC)c(NCC(=O)NO)c2)c(OC)c1`, for which the growth is -13.5% (active).

For `N#Cc1c(-c2ccc(Br)cc2)cc(-c2c[nH]c3ccccc23)nc1N`, the growth was 28.8%.

Take `COc1ccc(OC)c(NC(=O)CCCCCCNC(=O)C(O)(O)C(F)(F)F)c1`: the growth is 10.6%.

`COc1ccc([C@H]2[C@H](O)C(=O)N2c2cc(OC)c(OC)c(OC)c2)cc1F`: the growth is -13% (active).

As for `C#C[C@]1(O)CC[C@H]2[C@@H]3CC=C4c5sc(-c6ccc(OC)cc6)nc5CC[C@]4(C)[C@H]3CC[C@@]21C`, the growth was 21.1%.

For the compound `Cc1nn(-c2ccccc2)c2nc(CCl)[nH]c(=O)c12`, the growth is 33.1%.

Turning to `NS(=O)(=O)c1ccc(Nc2nc(SCC(=O)c3ccc(Cl)cc3)nc3ccccc23)cc1`, the growth was 103%.

For the compound `Cc1ccc(C(=O)Nc2ccc(CNCCN3CCNCC3)c(C(F)(F)F)c2)cc1C#Cc1cnc2cccnn12`, the growth is -54.7% (active).

On to `CCn1c(SCC(=O)Nc2cccc(C(=O)/C=C/c3ccc(Br)cc3)c2)nc2ccccc2c1=O`, for which the growth is 84.7%.

Consider `C=CCn1c(SCC(=O)Nc2ccc(OC)cc2)nnc1-c1ccc(Cl)cc1`, for which the growth was 78%.

Consider `CCc1ccc(SC2c3ccc(N(CC)CC)cc3Oc3nc(N)c(C#N)c(N)c32)cc1` (stereo not given), for which the growth was -12.5% (active).

With `CN1CCc2c(sc3ncnc(N/N=C/c4ccc(Cl)c(Cl)c4)c23)C1`, the growth was -58.2% (active).

In the case of `CN1CCC[C@]2(C)[C@H]3CC[C@@H]4[C@@H]5[C@H]6OC[C@@]5(CCC6(C)C)CC[C@@]4(C)[C@]3(C)CC[C@H]2C1(C)C`, the growth was 30.6%.

On to `N#Cc1ccc(C(=O)CSc2nc(Nc3ccc(S(N)(=O)=O)cc3)c3ccccc3n2)cc1`, for which the growth was 105%.
